Out of some 53,000 sequences screened, about 3,700 (7%) were called active. Only a selection was taken, and actives are over-represented in it overall. A number with no mark means an inactive call.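 Rule for the calls: active = gene knockdowns whose robust z-score for IL-1 alpha signal is at least 2 or at most -2, so actives lie on both sides; inactive = the rest.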
Assay: Components of the Cytosolic LPS Sensing Pathway: Gene Identification via Genome-wide siRNA Screen;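 note: robust z of the log signal after scaling to non-targeting control siRNA wells of the plate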
Settings: RAW264.7 macrophages, IL-1a HTRF, actives lie on both sides, screened at 100 nM (by protocol), cells primed 5 h with Pam3CSK4 first
How it was run: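 Cells (RAW264.7, 1×10^4 per well) were transfected with siRNA at 100 nM and cultured 48h at 37 degrees C. Pam3CSK4 was added for 5 hours; LipidA transfection followed for 24 hour. IL-1a was then measured by HTRF.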

Row | Sequence | z-score
1 | GCAUACCUAGGAAAAAACUTT against Ednra | 0.524
2 | GUUACCUCUGUGUUGUACUTT against Olfr60 | -0.148
3 | GCCAUGCCUUAAUCUUGGUTT against Cd300lf | 0.0466
4 | GGUCUAUGCGAUGCUAUACTT against Sarm1 | -0.508
5 | GGAGAUAUCCAUCAAUAGUTT against Nbr1 | 0.874
6 | GGCCCAGUGACUAUGGAAUTT against Mpnd | -2.68 (active)
7 | CGAGAAUAUGUGAGAGCUUTT against Dcaf13 | -0.793
8 | GGUUGAUUCCAACGACAUCTT against Tinagl1 | -0.173
9 | AGAAUCUUUAAAGGAAGUCTT against Olfr325 | 0.229
10 | GGAAAAGCAGACAUGUGAUTT against Dedd | -0.875
11 | CCUAAAGAAAGGUUAAAGATT against Sfr1 | -0.763
12 | CCCUGGCUGAGUGCUUUGUTT against Olfr199 | 0.887
13 | CCACUAUGGCGACCAGAUUTT against Mfap2 | 0.0375
14 | GCAUCGUCUAUAUUUUUGGTT against Timm50 | -1.56
15 | GCUGUCUGAUUCUGAGGUGTT against Slc6a1 | 2 (active)
16 | GGUCAGCGUGGAGUCAAUATT against Fam184b | -1.92
17 | GGCUUUGGACUGUAUGACCTT against Ccdc159 | -0.923
18 | GGUAAAAUUCCAGAGUUGUTT against Serpinb9 | -0.412
19 | GGCGAAUUAUUGAAAACGUTT against Actr8 | 0.916
20 | GGAGAAAAUCAACAAGAUCTT against Ppp2r2c | -0.437
21 | GCGUGCAGCCCUCAAUGAATT against Ppp2r5b | 0.84
22 | GCCGCUACCUAUGAUGUCCTT against Kcne4 | 0.385
23 | GCAUGUCGCCUUGAAAUUATT against Cpne4 | 0.202

Row | Sequence | z-score
24 | GGUAAAAAACCAAGAACAATT against Ednrb | 2.17 (active)
25 | GGACAUCUACACCAUUUGGTT against Mplkip | -2.11 (active)
26 | CCAAUCUUCUCCUCAAGACTT against Olfr101 | -0.0712
27 | GGCACUGAGGUUGUUCAGGTT against Eif3h | 0.806
28 | GGCAGUCUACUUUACACGGTT against Prdm1 | 0.294
29 | CCUCUGCUACUCUUAUUGUTT against Ttn | -0.523
30 | GCAGAAUAGCUGAUGACAGTT against Galnt15 | -0.155
31 | GCCCUCCGAGAAAAACAUCTT against Gjb5 | 2.05 (active)
32 | GGGUUCAAGAUAUCAAGUATT against 4933434E20Rik | 1.23
33 | CGAAUACCUGAAGUGCAAATT against Art3 | 0.454
34 | GCACGAUCUUCCAAACCCUTT against Dhh | -1.25
35 | GGUAUCUGUGUGACUUCACTT against Pgpep1 | 3.63 (active)
36 | GGAGUUAAACCACUCAAGATT against Ceacam11 | -0.262
37 | GCUAAAGUGACCUUAAAACTT against Phactr4 | -0.382
38 | GGACAAACAGCUUCAAGAUTT against Psmd2 | -2.26 (active)
39 | GCAAAUAAUGAGGUCCAGATT against Rbms2 | -0.377
40 | GCAGAGGCUCGUCCAUAUATT against Dnpep | -0.205
41 | GGCUCUAUGUUUAUAAUGATT against Olfm5 | -2.07 (active)
42 | GCUUGUGUCACCUACGGAATT against Mterf2 | 0.944
43 | GGCUCUUGAUACGAAUGUATT against Aadac | -0.44
44 | GGCAGAGUUUGAAAAGAUCTT against Parp16 | -1.42
45 | GCUGAAUGAUAUGGAACCUTT against Vapa | -1.76
46 | GGGAAGCAAUAAGUCGCCUTT against Shc4 | 0.394

Row | Sequence | z-score
47 | GGAUGAAAUGAACCUAGAGTT against Sh3pxd2b | -2.16 (active)
48 | CCAACUCGUGAUUCUAGACTT against Tmed10 | 1.27
49 | GGACACUCAAUGAAAUCUATT against Foxp3 | 1.21
50 | GCCUUUGAUAAAAGUCCGGTT against Saxo2 | -0.93
51 | GGCAAUACAAACAAGUUCUTT against Klhdc2 | 1.05
52 | GGUUCACGGUUUAUAAAGUTT against Sgk3 | -0.652
53 | GCCACCAGUGAAUAAUACATT against Hyal6 | 0.459
54 | GCAACAAGUGUUGGACUCATT against Tob2 | -2.04 (active)
55 | GCAUGAAGUUGCACAUCCCTT against Cox8b | -0.42
56 | CCUAUCAAACUGACUUCAUTT against Castor2 | 0.309
57 | GGGUGGAAAAUUUCAGUUUTT against Ube2f | -0.957
58 | GCUUUGAUGUCGAUGGGCUTT against Arg1 | -2.01 (active)
59 | GGACUACGAAUACCCAUCGTT against Cck | -0.42
60 | GGCUGGACACUGAGAAAAATT against Adcy4 | 1.63
61 | GGGAAAAUCCACUUUUAAGTT against Hs2st1 | -0.0469
62 | GCUAUAUAAUGCUUAUGUGTT against Tpr | -0.501
63 | GGAAAGCUUCAGAAUCUAATT against Bckdk | -0.365
64 | GGCUUUGACAAUCUUUAAGTT against Ergic1 | -0.687
65 | GGUUCAGAAGUUUGGGAGATT against Mrpl48 | 0.615
66 | CGACAAGCUGUACCUCUACTT against Rfx5 | 3.41 (active)
67 | GGUAAGCUAGGUUGCCCACTT against Gabarapl1 | 1.91
68 | GGGAAGAAGAGAUUCUGAUTT against Cep250 | -1.53
69 | CUUCUUGGUGGGUCUGACUTT against Taar7e | -2.63 (active)

Source: PubChem BioAssay AID1508600 (Functional Genomics Laboratory (NCATS/FGL), 2020)
